Measurements: PubChem BioAssay (NCI)
This is part of a sample that, as a whole, favours compounds with a hit. Of some 79,000 tested, about 15% had one in any assay. No stated cut-off is given here; in the data, active means growth inhibition above about 70%; inactive means the rest.

Experiments:
[1] = NCI Yeast Anticancer Drug Screen. Data for the rad50 strain (AID 155);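 further: 0% = growth of vehicle-only cultures of the same strain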; settings: S. cerevisiae rad50 strain growth inhibition; at 50.0 µM; hits give high values
Summary of the method: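 A DNA repair-deficient yeast mutant serves as the test organism; compound-induced growth inhibition is calculated against vehicle-treated cells.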

[2] = NCI Yeast Anticancer Drug Screen. Data for the mec2-1 strain (AID 157); settings: S. cerevisiae mec2-1 strain, at 50.0 µM, hits give high values
Summary of the method: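 Yeast mec2-1 mutant treated with compound. Readout: growth inhibition vs vehicle controls.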

[3] = NCI Yeast Anticancer Drug Screen. Data for the sgs1 mgt1 strain (AID 161);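 further: 0% = growth of cultures given vehicle only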; settings: S. cerevisiae sgs1 mgt1 strain, at 50.0 µM, hits give high values
Summary of the method: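 Read-out: growth inhibition vs vehicle controls. Cells: mutant yeast strain deficient in DNA damage repair.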

[4] = NCI Yeast Anticancer Drug Screen. Data for the cln2 rad14 strain (AID 165);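 further: 0% = growth equal to vehicle treated cultures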; settings: S. cerevisiae cln2 rad14 strain, at 50.0 µM, hits give high values
Summary of the method: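 cln2 rad14 yeast strain; compound exposure; growth inhibition read vs vehicle controls.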

[5] = NCI Yeast Anticancer Drug Screen. Data for the bub3 strain (AID 167); settings: S. cerevisiae bub3 mutant strain, at 50.0 µM, hits give high values
Summary of the method: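 Inhibition values come from growth of compound-treated mutant yeast normalised to vehicle-treated controls.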

[6] = NCI Yeast Anticancer Drug Screen. Data for the mlh1 rad18 strain (AID 175); settings: S. cerevisiae mlh1 rad18 strain growth inhibition; at 50.0 µM; hits give high values
Summary of the method: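 Yeast w/ defined DNA-repair lesions; compound exposure; growth vs vehicle controls → % inhibition.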

Measured: growth inhibition

CCCC[n+]1cc(C(N)=O)cc2ccccc21
inactive: [1] -3.9% | [2] 7.3% | [3] 3.25% | [4] -44.5% | [5] 5.7% | [6] 9.45%

CCCc1ccc(N=Nc2ccc(C(=O)O)cc2)cc1
inactive: [1] -1.25% | [2] -3.4% | [3] -2.9% | [4] -11.9% | [5] -11.9% | [6] 0.7%

O=C(Cc1ccccn1)c1cccnc1
inactive: [1] -1.15% | [2] -9.7% | [3] -4.75% | [4] -27.2% | [5] -17% | [6] -4.25%

C=CCNC(=O)NCCCCC(NC(C)=O)C(=O)NCc1ccccc1 (stereo unspecified)
inactive: [1] -25.4% | [2] -18.4% | [3] -13.6% | [4] 2.35% | [5] -16.8% | [6] -10%

CC(NC(=O)C(C)(C)C)c1ccc(-c2ccccc2)cc1 (stereo unspecified)
inactive: [1] 11.8% | [2] 29.6% | [3] 9.2% | [4] 12.6% | [5] 2% | [6] 10.8%

Oc1ccccc1CN=Cc1ccccc1
inactive: [1] 7.45% | [2] 4.1% | [3] -4.25% | [4] -0.5% | [5] -27.2% | [6] 4.85%

Cc1n[nH]c(=S)n1C
inactive: [1] -25.2% | [2] -6.05% | [3] -4.25% | [4] -23.2% | [5] 8.55% | [6] 12.8%

COc1ccc2[nH]cc(CC(NC(C)=O)C(=O)O)c2c1 (stereo unspecified)
inactive: [1] 1.75% | [2] -0.9% | [3] 1.55% | [4] -0.5% | [5] 3.85% | [6] -1.25%

CCOC(=O)CC(CSCP(=O)(OCC)OCC)C(=O)OCC (stereo unspecified)
inactive: [1] 5.15% | [2] -1.35% | [3] 13.2% | [4] 3.4% | [5] 9.55% | [6] 16.2%

COc1ccc(OC)c(N2C(=O)C(=O)C(C(C)=O)C2=O)c1 (stereo unspecified)
inactive: [1] 27.7% | [2] -1.95% | [3] 7.15% | [4] 25.1% | [5] 7.65% | [6] 16.5%

CCOC(=O)C1(C(C)C)OC2(O)C3CCCN3C(=O)C(C(C)C)N2C1=O (stereo unspecified)
inactive: [1] 8.45% | [2] 10.5% | [3] -3% | [4] 20.3% | [5] 8.8% | [6] 17.4%

Cc1cc2c(cc1N)C(C)(C)CCC2(C)C
inactive: [1] -4.65% | [2] -18.2% | [3] 10.2% | [4] -24.9% | [5] -11.8% | [6] -18.1%

O=C1c2ccccc2C2(c3ccccc3)C=NNC12c1ccccc1 (stereo unspecified)
inactive: [1] 21.5% | [2] 6.9% | [3] 18.2% | [4] 4.4% | [5] 55.5% | [6] 25.1%

Cc1cccc(-c2cccc(C)c2C)c1C
inactive: [1] -6.5% | [2] 4.75% | [3] -1.35% | [4] 11.7% | [5] 4.2% | [6] 16.1%

O=C(CN1C(=O)c2ccccc2C1=O)C(O)CN1C(=O)c2ccccc2C1=O (stereo unspecified)
inactive: [1] 2.5% | [2] 0.6% | [3] 2.05% | [4] 27.9% | [5] 11.4% | [6] 14.6%

O=C(O)c1ccccc1SC(Sc1ccccc1C(=O)O)c1ccc(Cl)cc1
inactive: [1] 4.8% | [2] -9.15% | [3] -9% | [4] -11.9% | [5] -4.1% | [6] 15.2%

COc1ccc(-c2oc3ccccc3c(=O)c2O)cc1OC
inactive: [1] 2.3% | [2] 9.9% | [3] 16.2% | [4] -10.8% | [5] 21.4% | [6] -11.1%

C[C@]1(CO)[C@H]2CC[C@@]34C=C[C@@](CO)(CC[C@H]3[C@]2(C)CC[C@H]1O)C4
inactive: [1] 5.45% | [2] 1.05% | [3] 39.6% | [4] 6.4% | [5] 11.7% | [6] -48.4%

O=[N+]([O-])c1ccc(Cl)c(/C=C/c2ncccn2)c1
inactive: [1] 11.4% | [2] 10.1% | [3] 7.9% | [4] -28.1% | [5] -1.45% | [6] 13.9%

COc1cc(C(C)S(=O)(=O)O)ccc1O (stereo unspecified)
inactive: [1] -19.6% | [2] 1.7% | [3] 8.45% | [4] -12.6% | [5] 4.9% | [6] -5.55%

COC(=O)/C=C(/C=C1/C(C#N)=C(N)N(c2ccc(Cl)cc2)C1(C)/C(=C/C(=O)OC)C(=O)OC)C(=O)OC (stereo unspecified)
inactive: [1] -3.15% | [2] -11.4% | [3] 2.5% | [4] 6.95% | [5] 21.8% | [6] 10.7%
